Experimental data as given in PubChem BioAssay AID488969 (Vanderbilt High Throughput Screening Facility, 2010).
In all, about 110,000 compounds were measured (“z-score”: median about -0.1, highest 2% from about 2 on). What follows is part of a selection rich in the highest values, with near analogues and random picks from the rest. Activity calls are given as the source filed them.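 How the source made its calls: active means z-score in the third read window above 3 or below -3; inactive means the rest.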

These compounds were tested against Metabotropic glutamate receptor 8 (Rattus norvegicus) (UniProt P70579) (assay: mGluR8 Gi/Go-coupled signaling modulation – cell-based, rat, thallium flux, HTS, primary screen (AID 488969)). Conditions: HEK293 rat mGluR8, GIRK (G protein-gated inwardly rectifying potassium channel) thallium flux, FluoZin2; at 10 µM; stronger effect = higher value; submaximal glutamate (EC20) added with thallium.
Metabotropic glutamate receptor 8 (Rattus norvegicus), sequence (P70579 whole entry, looked up): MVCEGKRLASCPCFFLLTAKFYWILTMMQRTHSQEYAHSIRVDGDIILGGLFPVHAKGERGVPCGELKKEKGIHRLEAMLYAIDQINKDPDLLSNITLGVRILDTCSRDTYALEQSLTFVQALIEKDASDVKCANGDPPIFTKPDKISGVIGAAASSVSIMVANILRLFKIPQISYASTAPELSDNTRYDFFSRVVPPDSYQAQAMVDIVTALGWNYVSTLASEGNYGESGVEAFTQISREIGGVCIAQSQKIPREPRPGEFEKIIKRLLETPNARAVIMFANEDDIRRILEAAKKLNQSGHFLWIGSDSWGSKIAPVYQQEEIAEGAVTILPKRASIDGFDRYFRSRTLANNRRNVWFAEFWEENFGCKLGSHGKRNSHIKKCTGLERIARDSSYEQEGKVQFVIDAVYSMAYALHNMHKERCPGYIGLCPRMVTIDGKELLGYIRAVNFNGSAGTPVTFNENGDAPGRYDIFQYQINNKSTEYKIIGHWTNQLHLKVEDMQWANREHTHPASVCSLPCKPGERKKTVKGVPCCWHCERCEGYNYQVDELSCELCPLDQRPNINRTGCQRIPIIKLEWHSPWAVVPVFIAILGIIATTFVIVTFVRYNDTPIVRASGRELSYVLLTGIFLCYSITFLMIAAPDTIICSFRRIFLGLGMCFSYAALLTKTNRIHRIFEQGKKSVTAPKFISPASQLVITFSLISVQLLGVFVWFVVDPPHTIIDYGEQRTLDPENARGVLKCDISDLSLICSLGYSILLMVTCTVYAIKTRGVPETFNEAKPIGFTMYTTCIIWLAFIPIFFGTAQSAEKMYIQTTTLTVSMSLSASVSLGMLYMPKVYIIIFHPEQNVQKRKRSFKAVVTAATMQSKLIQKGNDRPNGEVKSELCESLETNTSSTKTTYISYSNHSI
For `c1ccc(CNn2c(N3CCOCC3)nc3ccccc32)cc1`, the z-score was 0.241. `Cn1nc(Oc2nc(N3CCOCC3)nc(N3CCOCC3)n2)ccc1=O` gave a z-score of 0.165. With `CCSc1nc2c(sc3ccccc32)c(=O)n1C(C)C` the z-score was 0.00726. `O=C(NNC(=S)Nc1cccc(C(F)(F)F)c1)c1cccc(Cl)c1` showed a z-score of 2.97. `CC(=O)NC1(c2nnnn2CCOC(=O)Nc2ccc(Cl)cc2)CCCCC1` showed a z-score of 0.0804. Work on `CC12CCC(C(=O)N3CCCc4ccccc43)(OC1=O)C2(C)C` (stereo not drawn) yielded a z-score of -0.143. For `COc1cccc2sc(Nc3nc4ccc(NC(C)=O)cc4s3)nc12`, the z-score was -0.147. `CN1CCN(CC(=O)Nc2c(C(=O)C3CC3)oc3ccccc23)CC1` showed a z-score of -0.346. In the case of `C=C(C)CNC(=S)N/N=C/C1=CCC2CC1C2(C)C` (stereo not drawn), the z-score is reported as 0.611. `CC(C)(C)NCC(O)COc1c(F)cc(Br)cc1F` (stereo not drawn) was tested, and the z-score was 0.622. For `CCOC(=O)C(C)Sc1nnc(-c2c[nH]c3ccccc23)n1C` (stereo not drawn), the z-score was 4.19 (active). In the case of `CCCC(=O)Nc1cccc(NC(=S)NC(=O)C(C)Oc2ccc(Cl)cc2Cl)c1` (stereo not drawn), the z-score is reported as -0.0105. `NNC(=O)c1cnn(Cc2ccccc2)c1N` was tested, and the z-score was 0.0742. `CNC(=S)NNC(=O)c1sccc1C` was tested, and the z-score was -0.0354. In the case of `Cc1ccccc1C(=O)N/N=C/c1ccc([N+](=O)[O-])s1`, the z-score is reported as 2.95. `CS(=O)(=O)N(CC(=O)NCc1ccco1)c1cc(C(F)(F)F)ccc1Cl` was tested, and the z-score was 0.181. For `CCC(CC)NC(=O)/C=C/c1ccccc1Cl`, the z-score was -0.178. In the case of `O=C(CSc1nc2c(cnn2-c2ccc(F)cc2)c(=O)[nH]1)N1CCOCC1`, the z-score is reported as 0.476. `CCc1nnc(NS(=O)(=O)c2ccc(N=Cc3c(C)[nH]n(-c4ccc(Cl)cc4)c3=O)cc2)s1` gave a z-score of -0.276. `CC1(c2ccccc2)CC(C)(C)N2C(=O)/C(=C3\SC(=S)NC3=O)c3cccc1c32` (stereo not drawn) was tested, and the z-score was 5.26 (active). Compound `Cc1cc(Cl)ccc1OCC(=O)NC1CCCC1` has a z-score of 0.0341. `O=C(C1CCCCC1)N1CCC(c2nc3ccccc3[nH]2)CC1` was tested, and the z-score was -0.166. Compound `COc1ccc(NC(=O)CCNC(=O)Cn2cnc3ccccc3c2=O)c(OC)c1` has a z-score of -0.512. For `CCc1ccc2[nH]c(=O)c(CN(CCN(C)C)C(=O)Nc3ccccc3)cc2c1`, the z-score was -0.0486. For `COc1ccc(Nc2ncnc3c2cnn3Cc2ccccc2)cc1OC`, the z-score was -0.181. Compound `COc1nc(NCc2ccco2)nc(NC2CCCCC2)n1` has a z-score of -0.224. With `CCOC(=O)c1c(NS(=O)(=O)Cc2ccccc2)sc2c1CCCC2` the z-score was 17.1 (active). For `CC1(C)CC2CC(C)(CN2C(=S)NC(=O)c2ccccc2Cl)C1` (stereo not drawn), the z-score was 8.8 (active). `CC(=O)c1ccc(NC(=O)COC(=O)CCC(=O)c2cccs2)cc1` was tested, and the z-score was 0.114. `Cc1ccc(CN(Cc2ccc(C)o2)C(=S)NCC(=O)O)cc1` showed a z-score of -0.00212. For `Cn1cc(CNC(=O)C2CCCCC2)cn1`, the z-score was -0.556. `COC(=O)C1CCCN1S(=O)(=O)c1ccc2ccccc2c1` (stereo not drawn) was tested, and the z-score was 2.41. `Cc1c(C(=O)Nc2ccc(-c3nnc4n3CCCCC4)cc2)oc2ccc(Br)cc12` showed a z-score of -0.49. Compound `C=C(C)COc1ccc(-c2[nH]ncc2-c2ccccc2OC)c(O)c1` has a z-score of 0.603. In the case of `CC(C)OC(=O)/C(=C\C=C\c1ccccc1)NC(=O)c1ccccc1`, the z-score is reported as -0.143. `C=CCOc1ccc(/C(O)=C2\C(=O)C(=O)N(CCCOC)C2c2ccc(O)c(OC)c2)cc1` (stereo not drawn) showed a z-score of -0.44. Work on `CCOC(=O)c1oc2ccc(S(=O)(=O)n3nc(-c4ccc(Cl)cc4)cc3N)cc2c1C` yielded a z-score of -0.324. With `Cc1ccc(F)c(NC(=O)C2CCCCC2C(=O)O)c1` (stereo not drawn) the z-score was 1.59. `O=C(NCc1cccs1)c1cccnc1Cl` showed a z-score of -0.317. In the case of `CN(C)c1nc2ccccc2c(N)c1-c1ccccc1`, the z-score is reported as 3.06 (active). In the case of `Cc1cc2c(cc1C)NC1(C(=O)Nc3ccccc31)C1=C(CC(C)(C)CC1=O)N2` (stereo not drawn), the z-score is reported as 0.0524. `CCOC(=O)c1c(C)[nH]c(C(=O)/C(C#N)=C/c2ccc(OC(F)F)c(OC)c2)c1C` gave a z-score of -0.315. For `CC(C)n1c(O)c(N=NC(=O)Cn2ccc(C(F)(F)F)n2)c2ccccc21`, the z-score was 1.13. `CCCNc1nc(N2CCOCC2)nc(N2CCOCC2)n1` gave a z-score of -0.0765. `CN(Cc1ccc(-n2cccn2)cc1)C(=O)c1cnn2c1NC(c1ccco1)CC2C(F)(F)F` (stereo not drawn) showed a z-score of -0.35. Work on `Cc1cccc(NC(=O)c2cc3ccccc3o2)c1` yielded a z-score of -1.37. `Clc1ccc(OCc2cc(-c3ccccc3)no2)c(Cl)c1` showed a z-score of -0.0969. For `CCNC(=S)N/N=C(\C)c1cc2ccccc2o1`, the z-score was 8.26 (active). Work on `COCC(=O)Nc1ccc([N+](=O)[O-])cc1C` yielded a z-score of 2.3. With `CNC(=S)N/N=C/c1ccc(C(C)C)cc1` the z-score was 3.01 (active). `COc1ccccc1S(=O)Cc1ccc(C(=O)NCc2ccccc2Cl)o1` (stereo not drawn) showed a z-score of -0.228. In the case of `O=c1cc(CN2CCN(CCO)CC2)c2cc3c(cc2o1)CCC3`, the z-score is reported as 0.804. With `Cc1cc(C)c2nc(NC(=O)c3cc(C)on3)sc2c1` the z-score was 12 (active). `CCC1=NC(c2ccc(OC)cc2OC)N(O)C1(C)C` (stereo not drawn) showed a z-score of -0.547. For `COC(=O)CSc1nnc(-c2cccnc2)n1-c1cccc(OC)c1`, the z-score was 0.978. In the case of `FC(F)(F)C1=CC(c2ccccc2)=NCCN1`, the z-score is reported as -0.25. With `CC(=O)c1c(N2CCCC2)[nH]c(-c2ccccc2)nc1=S` the z-score was 14.8 (active). In the case of `CCc1cccc(CC)c1NC(=O)CSc1nnc(C(C)C)n1CC`, the z-score is reported as 0.342. With `CCOC(=O)Cn1c(=N)n(Cc2ccccc2)c2ccccc21` the z-score was 0.46. `O=C1Nc2ccccc2C12OCCCO2` was tested, and the z-score was 0.489. For `COc1cc(SC#N)ccc1N=Cc1c(C)[nH]n(-c2ccc(C)cc2)c1=O`, the z-score was 0.469. For `CC1CC1C(=O)NCCc1ccc(Cl)cc1` (stereo not drawn), the z-score was 1.05. `CSCC[C@H](NC(=O)OC(C)(C)C)c1nnc(SCC(=O)N(C)C)o1` was tested, and the z-score was -0.106. Compound `CCOC(=O)c1c(-c2ccc(C)o2)csc1NC(=O)CN(C)CC(=O)Nc1ccc(C)cc1` has a z-score of -0.104. For `CCOc1cccc(-c2cc(-c3n[nH]c(=S)n3CC)c3ccccc3n2)c1`, the z-score was 2.09. `CCOC(=O)C1=C(CC)Nc2ccccc2N=C1NC(=O)Nc1ccccc1OC` was tested, and the z-score was 0.249. For `CC(=O)c1ccc(NC(=S)N2CC(C)CC(C)C2)cc1` (stereo not drawn), the z-score was -0.208. `Cc1[nH]n(-c2ccc([N+](=O)[O-])cc2)c(=O)c1C=NCCc1c(C)[nH]c2ccccc12` gave a z-score of -0.0759. `CC(Oc1ccccc1)C(=O)NC1CCN(Cc2ccccc2)CC1` (stereo not drawn) showed a z-score of -2.68. Work on `O=c1oc2c(CN3CCOCC3)c(O)ccc2c2c1CCC2` yielded a z-score of 0.00993. In the case of `CCCCOc1ccc(C(=O)NNC(=S)NC(=O)CC)cc1`, the z-score is reported as 4.28 (active). Work on `O=C(Cc1cccs1)Nc1nnc(CCc2ccccc2)s1` yielded a z-score of 0.238. Compound `O=c1[nH]c(/C(Cl)=C/c2cccc(C(F)(F)F)c2)nc2cc(Cl)ccc12` has a z-score of -0.0389.
